# Screens deposited in PubChem by Broad Institute.
# aSyn 5UTR act = Activators working through SNCA 5'UTR binding (MLPCN) | alpha-synuclein 5'UTR reporter, activators screen | activity score, % (tested at 7.5 µM), hits read low | 300,000 tested, 7.1% active; in the data active means activity score below about -60%
# Active calls of the source: *. The list is a sample of the results.
SMILES,aSyn 5UTR act
C/C(=N\N=C(N)N)c1cc(Cl)ccc1Cl,64.7
O=C(CNC(=S)NC(=O)c1ccco1)c1ccccc1,-79.7*
Cc1ccc(S(=O)(=O)n2nc(-c3ccc(Cl)cc3)nc2NCc2ccco2)cc1,-95.9*
CN(C)/C=N/c1nc(-c2ccc3ccccc3c2)cs1,-145.1*
O=C(Cc1ccccc1)N/N=C/c1cc(Br)c(Br)o1,-67.6*
COc1cccc(-c2nc(-c3ccc(C(=O)O)cc3)no2)c1,-96.0*
Clc1ccc(/C=N/Nc2ccccn2)cc1,-162.9*
CCCCCc1ccc(-c2nnc(N)s2)cc1,-97.7*
O=C(NCc1ccc2c(c1)OCO2)Nc1cccc(Cl)c1,-127.3*
COc1ccc(-c2coc3cc(O)ccc3c2=O)cc1,-134.4*
CC(=O)N1N=C(c2ccc(C)cc2)CC1c1ccco1 (stereo not drawn),-97.7*
CCOc1ccc(C(=O)CSCCC(=O)O)cc1,68.3
CCOc1ccc(-n2c(SCC(=O)Nc3ccc(Br)cc3)nc3n[nH]c(C)c3c2=N)cc1,81.5
O=C(NC1CCCCCCC1)c1ccccc1O,-174.8*
S=C(NCCc1ccccc1)N1CCc2ccccc2C1,-100.9*
Cc1ccc(NC(=O)CN2CCCCCC2)cc1[N+](=O)[O-],-89.9*
COc1ccc2c(c1)CCc1c(C(=O)N3CCCCCC3)noc1-2,-63.8*
C=CCOc1cccc(CNc2cccc(C(=O)O)c2)c1,-76.6*
Cc1ccc(NC(=O)CC2COc3ccccc3O2)cc1 (stereo not drawn),-88.6*
O=C(c1cc2cc(Cl)ccc2[nH]1)N1CCCCC1,-84.5*
C=CCOc1cccc(/C=C/c2nc3ccccc3c(=O)[nH]2)c1,-181.9*
O=C(CCCc1ccccc1)c1ccccc1,-104.9*
COc1ccc(N2C(=O)c3ccccc3C2O)cc1 (stereo not drawn),-78.5*
C/C(=N\NC(=O)c1c(C)nc2ccccn12)c1ccco1,-139.0*
Cc1cc(OCc2cccc(Cl)c2)c(C)cc1CN1CCOCC1,-65.1*
SMILES,aSyn 5UTR act
c1ccc(NCC2OCc3ccccc3CO2)cc1,-147.0*
COC(=O)c1nn(-c2ccc3c(c2)OCO3)cc1O,-86.4*
Cc1oc(C(C)(C)C)cc1C(=O)Nc1ccc2c(c1)OCCO2,-178.9*
Cc1ccc(C(=O)Nc2nccs2)s1,-87.2*
O=C(OCc1ccccc1)c1ccc2c(c1)-c1ccccc1C2=O,-194.1*
O=C(N/N=C/c1ccccc1[N+](=O)[O-])C(=O)N1CCCC1,-71.7*
c1ccc(CCNCC2COc3ccccc3O2)cc1 (stereo not drawn),-64.0*
C(=N\Nc1nc2ccccc2[nH]1)/c1ccc2ncccc2c1,94.6
COc1ccccc1OCC#CCSc1ncccn1,-80.6*
c1cnc(SCCCOc2ccc3ccccc3c2)nc1,-67.9*
Cc1ccc(Nc2cc(C)c3ccc(O)cc3n2)cc1C,-93.7*
CSc1cccc(NC(=O)/C=C/c2ccco2)c1,-177.6*
Cc1cccc(NC(=S)NNC(=O)c2csc(C)c2)c1,-76.7*
CCCCOc1ncnc2c1[nH]c1ccccc12,-81.5*
O=C(/C=C/c1ccco1)Nc1ccc(N2CCCC2)cc1,-207.0*
O=S(=O)(/C=C/c1ccccc1)Oc1ccccc1,-79.8*
O=C(CCc1nnc(-c2ccccc2)o1)NC1CCCCC1,-65.6*
COc1ccc2c(c1)oc(=O)c1c3ccccc3[nH]c21,-277.2*
C=CCc1cccc2cc(C(=O)Nc3ccc(F)cc3)c(=O)oc12,-128.3*
COc1cccc(CNc2ccc3c(c2)CCC3)c1,-166.8*
CC(CS(=O)(=O)c1ccccc1[N+](=O)[O-])N1CCOCC1 (stereo not drawn),-69.7*
O=c1[nH]c2cc3c(cc2cc1CN(Cc1nnnn1C1CCCC1)C1CCCC1)OCCO3,-79.3*
Cc1ccc(OCc2ccc([N+](=O)[O-])cc2)c([N+](=O)[O-])n1,-114.6*
CCCCC(=O)Nc1cccc(-c2cn3ccsc3n2)c1,-78.3*
Cc1sc2ncnc(Sc3ccccc3C(=O)Nc3ccc(Br)cc3)c2c1C,-86.3*
SMILES,aSyn 5UTR act
CN(C)c1ccc(NC(=O)c2sc(SCC(=O)Nc3nccs3)nc2N)cc1,-156.0*
c1ccc(CCc2nc(-c3ccccc3)no2)cc1,-192.0*
c1ccc(CSc2nnnn2-c2ccc3c(c2)OCCO3)nc1,-70.7*
CC(C)CCNC(=S)Nc1ccc(Br)cc1,-69.2*
CC(=O)c1ccc(S(=O)(=O)N2CCCC2)cc1,-84.1*
COc1ccc(-c2cccc(C(=O)Nc3cccc(C(=O)O)c3)c2)cc1,-149.3*
Cn1nnc(NC(=O)c2ccc(C(C)(C)C)cc2)n1,-94.9*
COc1ccc(/C=C2\N=C(SC)N(c3ccccc3OC)C2=O)cc1,-66.3*
CC(=O)c1ccc(NC(=O)CCc2nnc3ccc(N4CCCC4)nn23)cc1,-95.1*
Nc1nnc(/C=C/c2cccc([N+](=O)[O-])c2)s1,-63.5*
COCCN1CCN(C(=O)c2cc(COc3ccc(Cl)cc3OC)on2)CC1,-120.0*
Cc1cc(C)c(C#N)c(SCC(=O)Nc2ccccc2C(N)=O)n1,-64.1*
N=C1CCCN1CC(=O)c1ccc(Br)cc1,-87.5*
O=C(Nc1nccs1)c1ccc(CSc2ccccc2)o1,-125.8*
O=C(Nc1ccccc1)OCc1cc(-c2ccccc2Cl)on1,-160.4*
CCN(CC)Cc1c(O)ccc2cc(-c3nc4ccccc4n3C)c(=O)oc12,-73.8*
CN=c1scc(-c2cccs2)n1/N=C/c1ccccc1O,103.3
NS(=O)(=O)c1cccc(NC(=O)/C=C/c2cccs2)c1,-101.2*
CC(=O)Nc1cccc(-c2csc(Nc3ccccn3)n2)c1,-120.0*
COc1cc(C=O)c(Br)cc1OCc1ccc(C)cc1,-204.0*
O=C(NCC1OCCc2ccccc21)c1ccc(NC(=O)c2ccc(Cl)cc2)cc1 (stereo not drawn),79.4
CNc1ccccc(-c2ccc3cc4c(cc3n2)OCO4)c1=O,-214.9*
O=C(Nc1ccc(Br)cc1Cl)c1ccc2c(=O)n3c(nc2c1)CCC3,-189.6*
c1ccc(OCc2nnc(-c3ccccc3)o2)cc1,-129.2*
Cc1cccc(NC(=O)Nc2ccc3c(c2)N(C)C(=O)CS3)n1,-83.2*
SMILES,aSyn 5UTR act
CC(C)CNC(=O)c1coc(=O)c(Br)c1,-87.3*
Cc1ccc(S(=O)(=O)c2cc3ccccc3oc2=O)cc1,-110.6*
Nc1[nH]n(-c2ccccc2)c(=O)c1N=Nc1ccc2c(c1)OCO2,-204.6*
COc1ccc(-c2cc(C(=O)N3CCN(c4ccccc4)CC3)no2)cc1,-156.1*
O=C(Nc1ccc(Br)cc1)N1CCCCC1,-62.7*
CCOc1ccc(-c2nc(-c3ccccc3)no2)cc1OCC,-137.1*
COc1ccccc1Cn1nnc2c(=O)[nH]c(C3CCN(C(=O)c4ccccc4Cl)CC3)nc21,60.3
Cc1cc(OCC(=O)NC(C)(C)C)ccc1Cl,-93.4*
Cc1ccc(Nc2nc(COC(=O)C3CC3)cs2)cc1,-104.9*
Cc1cc(N/N=C/c2ccc(O)cc2O)nc(-c2ccccc2O)n1,74.6
COc1ccc2c(CC(=O)Nc3ncc(C)s3)coc2c1,-133.2*
O=C(NCCO)c1ccc2c3n(nc2c1)-c1ccc(Cl)cc1CO3,-158.5*
